According to the supplement of paper PMC10849652:
Of roughly 8,800 targets only a part is listed; those with a hit were picked by preference. About 0.5% of all pairs of compound and target were hits.

Key:
Assay in all cases: log2 fold change, soluble protein after heating vs DMSO (PISA); higher = thermal stabilisation; K562 lysate, 10 uM; active = over 0.2 and 3.5 SD of the protein, either way, in both replicates (recomputed)
erlotinib = compound: C#Cc1cccc(Nc2ncnc3cc(OCCOC)c(OCCOC)cc23)c1 [erlotinib]
How it was run: (§1)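 To prepare the extract, K562 pellets were dounce-homogenised in PBS pH 7.4 with 1 mM MgCl2, giving crude material at 1 mg/mL protein. This was treated with 10 μM compound for 30 min, then heated in aliquots for 3 min over 48°C-58°C before pooling and addition of NP-40 to 0.5% at 4°C. Centrifugation at 21,000xg for 90 min left soluble protein in the supernatant, which TMTpro 16plex LC-MS/MS quantified with equalised channel sums. Results are log-two fold changes in thermal stability compared with solvent controls, from duplicates.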

[1] = compound: C/C(=N\NC(=O)C1=CC(=CC=C1)S(=O)(=O)N2CCOCC2)/C3=C(C=CC(=C3)Cl)O
How it was run: as §1

[2] = compound: C1=CC(=CC=C1C2=NC3=C(N2)C=C(C=C3)C(=O)N)OC4=CC=C(C=C4)Cl
How it was run: as §1

[3] = compound: C1=CC2=C(C=CC(=C2)/C=C\3/C(=O)NC(=NCC4=CC=CS4)S3)N=C1
How it was run: as §1

[4] = compound: C1=CC2=NC=CN=C2C=C1/C=C/3\C(=O)NC(=O)S3
How it was run: as §1

[5] = compound: C1=CC=C(C=C1)C2=NC(=C(N2)C3=CC=NC=C3)C4=CC(=C(C=C4)Cl)O
How it was run: as §1

[6] = compound: C1=CC=C2C(=C1)C3=NNC4=CC=CC(=C43)C2=O
How it was run: as §1

[7] = compound: C1CCN(C1)C(=O)NC2=CC=CC(=C2)NC3=NC=C(C(=N3)NCCC4=CN=CN4)Br
How it was run: as §1

[8] = compound: C1CN(CCC1(CC2=CC=C(C=C2)Cl)N)C3=NC=NC4=C3C=CN4
How it was run: as §1

IRAK-1-4 Inhibitor I = compound: C1COCCN1CCN2C3=CC=CC=C3N=C2NC(=O)C4=CC(=CC=C4)[N+](=O)[O-] [IRAK-1-4 Inhibitor I]
How it was run: as §1

ibrutinib = compound: C=CC(=O)N1CCC[C@@H](n2nc(-c3ccc(Oc4ccccc4)cc3)c3c(N)ncnc32)C1 [ibrutinib]
How it was run: as §1

[9] = compound: CC(=O)c1cnc2ccc(-c3cc(Cl)c(O)c(Cl)c3)nc2c1N[C@H]1CC[C@H](CN(C)C)CC1
How it was run: as §1

ralimetinib = compound: CC(C)(C)Cn1c(N)nc2ccc(-c3[nH]c(C(C)(C)C)nc3-c3ccc(F)cc3)nc21 [ralimetinib]
How it was run: as §1

[10] = compound: CC(C)(O)CC(=O)NCCn1ccc2ncnc(Nc3ccc(Oc4cccc(C(F)(F)F)c4)c(Cl)c3)c21
How it was run: as §1

[11] = compound: CC(C)C1=C2N=C(C=C(N2N=C1)NCC3=CC=CC=C3)NCCCCCCN
How it was run: as §1

[12] = compound: CC1=C(C(CC(=O)N1)C2=CC=C(C=C2)C(F)(F)F)C(=O)NC3=C(C=C4C(=C3)C=NN4)F
How it was run: as §1

[13] = compound: CC1=C(C2=C(C=C1)C(=O)C3=CC=CC=C3N2CCCN)C
How it was run: as §1

[14] = compound: CC1=C(C=C(C=C1)NC(=O)C2=CC(=CC=C2)C(C)(C)C#N)NC3=CC4=C(C=C3)N=CN(C4=O)C
How it was run: as §1

[15] = compound: CC1=C(C=C(C=C1)NC(=O)C2=CC(=CC=C2)N(C)C)NC(=O)C3=CC=C(C=C3)O
How it was run: as §1

[16] = compound: CC1=CC=C(C=C1)SC2=C3C=C(SC3=CN=C2)C(=O)N
How it was run: as §1

Measured: log2 fold change

MYO1D (UniProt O94832)
Sequence of UniProt O94832 (O94832 whole entry, looked up): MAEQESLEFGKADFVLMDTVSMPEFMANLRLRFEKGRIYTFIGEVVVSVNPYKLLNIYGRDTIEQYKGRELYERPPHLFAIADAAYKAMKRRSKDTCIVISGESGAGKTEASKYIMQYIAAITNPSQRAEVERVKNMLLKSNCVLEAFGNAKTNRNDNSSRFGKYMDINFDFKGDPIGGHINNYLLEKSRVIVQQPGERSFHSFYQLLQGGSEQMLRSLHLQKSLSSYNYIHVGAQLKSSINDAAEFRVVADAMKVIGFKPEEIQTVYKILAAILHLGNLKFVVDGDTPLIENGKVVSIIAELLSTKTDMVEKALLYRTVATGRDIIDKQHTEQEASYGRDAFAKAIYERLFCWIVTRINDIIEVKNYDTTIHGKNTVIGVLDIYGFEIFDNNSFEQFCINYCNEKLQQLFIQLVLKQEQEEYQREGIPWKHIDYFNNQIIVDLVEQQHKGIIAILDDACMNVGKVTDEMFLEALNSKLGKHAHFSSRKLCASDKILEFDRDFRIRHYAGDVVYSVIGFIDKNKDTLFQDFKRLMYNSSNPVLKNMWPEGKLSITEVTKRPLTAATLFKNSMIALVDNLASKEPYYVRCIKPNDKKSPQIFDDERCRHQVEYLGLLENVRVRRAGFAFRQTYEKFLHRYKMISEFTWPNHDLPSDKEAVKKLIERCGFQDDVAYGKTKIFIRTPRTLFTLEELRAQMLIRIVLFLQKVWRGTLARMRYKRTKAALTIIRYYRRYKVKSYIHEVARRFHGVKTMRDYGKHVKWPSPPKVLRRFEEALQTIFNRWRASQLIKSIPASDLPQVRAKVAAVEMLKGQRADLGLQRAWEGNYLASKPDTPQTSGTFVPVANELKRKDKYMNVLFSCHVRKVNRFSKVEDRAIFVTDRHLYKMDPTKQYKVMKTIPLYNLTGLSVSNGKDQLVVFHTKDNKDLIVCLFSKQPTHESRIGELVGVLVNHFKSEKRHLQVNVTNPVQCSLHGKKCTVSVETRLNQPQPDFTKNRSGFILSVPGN
inactive: erlotinib 0.01 | [1] -0.064 | [2] -0.022 | [3] 0.004 | [4] 0.006 | [5] 0.01 | [6] -0.083 | [7] 0.015 | [8] 0.031 | IRAK-1-4 Inhibitor I -0.027 | ibrutinib -0.016 | [9] -0.012 | ralimetinib 0.04 | [10] 0.003 | [11] 0.018 | [12] -0.021 | [13] -0.009 | [14] -0.014 | [15] 0.01 | [16] 0.031

OSBP (UniProt P22059)
inactive: erlotinib -0.023 | [1] -0.056 | [2] 0.037 | [3] -0.006 | [4] 0.017 | [5] -0.031 | [6] -0.031 | [7] -0.016 | [8] 0.016 | IRAK-1-4 Inhibitor I -0.112 | ibrutinib -0.007 | [9] 0.003 | ralimetinib -0.019 | [10] -0.007 | [11] -0.19 | [12] 0.018 | [13] 0.04 | [14] -0.103 | [15] 0.011 | [16] -0.003

NOSTRIN (UniProt Q8IVI9)
Sequence of UniProt Q8IVI9 (Q8IVI9 whole entry, looked up): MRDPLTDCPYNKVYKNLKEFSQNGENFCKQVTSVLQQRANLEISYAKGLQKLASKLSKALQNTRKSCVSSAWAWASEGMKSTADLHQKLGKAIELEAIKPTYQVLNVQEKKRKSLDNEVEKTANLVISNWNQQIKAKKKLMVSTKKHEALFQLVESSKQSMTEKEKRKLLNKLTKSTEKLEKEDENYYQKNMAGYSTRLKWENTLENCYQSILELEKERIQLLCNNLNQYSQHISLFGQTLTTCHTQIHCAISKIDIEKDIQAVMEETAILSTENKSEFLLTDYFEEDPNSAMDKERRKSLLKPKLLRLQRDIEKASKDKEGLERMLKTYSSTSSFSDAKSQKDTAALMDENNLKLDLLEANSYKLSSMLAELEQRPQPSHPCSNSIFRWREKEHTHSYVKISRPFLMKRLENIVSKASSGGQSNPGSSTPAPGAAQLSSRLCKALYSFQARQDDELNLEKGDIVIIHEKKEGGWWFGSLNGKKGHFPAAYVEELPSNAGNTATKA
inactive: erlotinib -0.031 | [1] 0.032 | [2] 0.132 | [3] 0.072 | [4] -0.008 | [5] -0.013 | [6] 0.07 | [7] -0.055 | [8] -0.065 | IRAK-1-4 Inhibitor I 0.001 | ibrutinib 0.025 | [9] -0.009 | ralimetinib 0.012 | [10] -0.041 | [11] -0.125 | [12] -0.032 | [13] -0.039 | [14] -0.019 | [15] 0.088 | [16] 0.012

NCAPH (UniProt Q15003)
inactive: erlotinib 0.036 | [1] -0.008 | [2] -0.006 | [3] -0.007 | [4] -0.002 | [5] -0.012 | [6] -0.063 | [7] -0.008 | [8] -0.018 | IRAK-1-4 Inhibitor I 0 | ibrutinib 0.006 | [9] 0.016 | ralimetinib -0.002 | [10] -0.031 | [11] -0.013 | [12] 0.003 | [13] -0.001 | [14] -0.003 | [15] 0.012 | [16] 0.011

NIFK (UniProt Q9BYG3)
Sequence of UniProt Q9BYG3 (Q9BYG3 whole entry, looked up): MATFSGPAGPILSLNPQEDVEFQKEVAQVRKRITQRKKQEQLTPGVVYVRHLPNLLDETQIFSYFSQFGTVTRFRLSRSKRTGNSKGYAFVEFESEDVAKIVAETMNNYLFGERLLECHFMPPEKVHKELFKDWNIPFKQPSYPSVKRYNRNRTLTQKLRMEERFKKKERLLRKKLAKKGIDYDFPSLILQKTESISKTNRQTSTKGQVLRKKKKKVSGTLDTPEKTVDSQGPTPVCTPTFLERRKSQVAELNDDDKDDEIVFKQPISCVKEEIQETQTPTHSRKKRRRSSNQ
inactive: erlotinib 0 | [1] -0.05 | [2] -0.01 | [3] -0.009 | [4] 0.032 | [5] 0.038 | [6] 0.01 | [7] -0.02 | [8] -0.005 | IRAK-1-4 Inhibitor I -0.042 | ibrutinib 0.02 | [9] -0.039 | ralimetinib 0.022 | [10] 0.002 | [11] -0.001 | [12] 0.016 | [13] -0.035 | [14] -0.005 | [15] 0.016 | [16] 0.032

MTCH2 (UniProt Q9Y6C9)
Sequence of UniProt Q9Y6C9 (Q9Y6C9 whole entry, looked up): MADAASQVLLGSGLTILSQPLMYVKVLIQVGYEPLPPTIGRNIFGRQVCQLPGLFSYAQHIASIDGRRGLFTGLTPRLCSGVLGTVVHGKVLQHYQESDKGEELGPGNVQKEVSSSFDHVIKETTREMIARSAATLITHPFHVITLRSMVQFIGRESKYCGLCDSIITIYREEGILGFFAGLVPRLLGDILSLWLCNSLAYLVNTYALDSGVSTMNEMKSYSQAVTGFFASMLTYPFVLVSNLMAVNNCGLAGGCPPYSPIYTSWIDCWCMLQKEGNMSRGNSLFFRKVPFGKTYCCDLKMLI
inactive: erlotinib 0.004 | [1] 0.051 | [2] -0.081 | [3] -0.032 | [4] -0.06 | [5] -0.004 | [6] -0.031 | [7] -0.033 | [8] -0.011 | IRAK-1-4 Inhibitor I 0.027 | ibrutinib 0.008 | [9] -0.022 | ralimetinib 0.022 | [10] 0.023 | [11] 0.044 | [12] -0.019 | [13] -0.011 | [14] 0.043 | [15] -0.036 | [16] 0.031

OGFR (UniProt Q9NZT2)
inactive: erlotinib 0.023 | [1] 0.023 | [2] 0.018 | [3] -0.015 | [4] -0.012 | [5] -0.011 | [6] -0.027 | [7] -0.01 | [8] 0.038 | IRAK-1-4 Inhibitor I -0.012 | ibrutinib -0.012 | [9] 0.02 | ralimetinib 0.007 | [10] -0.011 | [11] -0.008 | [12] 0.001 | [13] -0.016 | [14] -0.027 | [15] -0.003 | [16] 0.002

NMT1 (UniProt P30419)
inactive: erlotinib -0.027 | [1] -0.147 | [2] 0.15 | [3] 0.019 | [4] -0.021 | [5] -0.024 | [6] 0.062 | [7] -0.012 | [8] -0.165 | IRAK-1-4 Inhibitor I -0.027 | ibrutinib -0.045 | [9] 0.005 | ralimetinib -0.001 | [10] 0.014 | [11] 0.022 | [12] -0.011 | [13] -0.009 | [14] -0.01 | [15] 0.017 | [16] 0.001

OSBPL6 isoform 5 (UniProt Q9BZF3)
inactive: erlotinib 0.182 | [2] 0.09 | [3] -0.006 | [4] -0.012 | [5] 0.257 | [6] 0.107 | [7] -0.029 | [8] -0.015 | IRAK-1-4 Inhibitor I -0.08 | ibrutinib 0.118 | [9] -0.031 | ralimetinib 0.23 | [10] -0.042 | [11] 0.098 | [12] -0.032 | [13] 0.016 | [14] 0.015 | [15] -0.013 | [16] 0.01
active: [1] 0.398

PAIP2 (UniProt Q9BPZ3)
Sequence of UniProt Q9BPZ3 (Q9BPZ3 whole entry, looked up): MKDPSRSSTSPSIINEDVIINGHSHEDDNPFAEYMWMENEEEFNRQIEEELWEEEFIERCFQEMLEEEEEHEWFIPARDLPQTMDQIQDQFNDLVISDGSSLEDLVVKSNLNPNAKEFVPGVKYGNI
inactive: erlotinib 0.044 | [1] 0.041 | [2] -0.016 | [3] -0.01 | [4] 0.004 | [5] -0.054 | [6] -0.053 | [7] -0.044 | [8] 0.022 | IRAK-1-4 Inhibitor I 0.017 | ibrutinib 0.145 | [9] 0.012 | ralimetinib -0.05 | [10] -0.006 | [11] 0.006 | [12] 0.015 | [13] 0.028 | [14] 0.01 | [15] -0.003 | [16] -0.008

NF1 (UniProt P21359)
inactive: erlotinib 0.072 | [1] -0.031 | [2] -0.02 | [3] -0.056 | [4] -0.008 | [5] -0.003 | [6] -0.089 | [7] 0.017 | [8] 0 | IRAK-1-4 Inhibitor I 0.023 | ibrutinib 0.018 | [9] 0.02 | ralimetinib 0.07 | [10] -0.03 | [11] -0.009 | [12] 0.004 | [13] -0.02 | [14] 0.041 | [15] 0.007 | [16] -0.032

NMRAL1 (UniProt Q9HBL8)
Sequence of UniProt Q9HBL8 (Q9HBL8 whole entry, looked up): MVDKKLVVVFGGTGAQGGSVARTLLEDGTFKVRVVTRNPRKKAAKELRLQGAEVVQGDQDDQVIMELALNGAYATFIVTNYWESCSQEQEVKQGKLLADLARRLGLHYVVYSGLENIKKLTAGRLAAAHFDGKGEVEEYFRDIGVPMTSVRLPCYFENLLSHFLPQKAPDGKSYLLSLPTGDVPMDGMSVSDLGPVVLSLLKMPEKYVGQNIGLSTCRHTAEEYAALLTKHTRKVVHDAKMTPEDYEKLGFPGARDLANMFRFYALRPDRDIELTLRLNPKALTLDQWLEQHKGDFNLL
inactive: erlotinib 0.008 | [1] 0.012 | [2] -0.111 | [3] -0.011 | [4] -0.037 | [5] -0.054 | [6] 0.141 | [7] 0.024 | [8] 0.001 | IRAK-1-4 Inhibitor I -0.02 | ibrutinib 0.122 | [9] 0.021 | ralimetinib 0.06 | [10] 0.012 | [11] -0.03 | [12] 0.047 | [13] -0.048 | [14] -0.01 | [15] -0.016 | [16] 0

NFATC2 (UniProt Q13469)
inactive: erlotinib 0.002 | [1] 0.067 | [2] 0.014 | [3] 0.032 | [4] -0.016 | [5] 0.002 | [6] -0.144 | [7] -0.018 | [8] -0.049 | IRAK-1-4 Inhibitor I 0.033 | ibrutinib 0.012 | [9] 0.039 | ralimetinib -0.022 | [10] -0.061 | [11] 0.026 | [12] 0.004 | [13] -0.018 | [14] -0.026 | [15] 0.033 | [16] -0.031

MYO1C (UniProt O00159)
active: [14] -0.292
inactive: erlotinib -0.002 | [1] -0.005 | [2] 0.003 | [3] 0.017 | [4] 0.006 | [5] 0.047 | [6] -0.003 | [7] -0.021 | [8] -0.032 | IRAK-1-4 Inhibitor I -0.055 | ibrutinib 0.037 | [9] 0.031 | ralimetinib 0.075 | [10] -0.032 | [11] -0.009 | [12] -0.03 | [13] 0.017 | [15] 0.021 | [16] 0.06

ORC5 (UniProt O43913)
inactive: erlotinib 0.014 | [1] 0.021 | [2] -0.017 | [3] 0.003 | [4] 0.045 | [5] 0.029 | [6] -0.016 | [7] -0.085 | [8] -0.061 | IRAK-1-4 Inhibitor I -0.068 | ibrutinib 0.05 | [9] 0 | ralimetinib 0.047 | [10] -0.001 | [11] 0.022 | [12] -0.027 | [13] -0.008 | [14] 0.012 | [15] 0.053 | [16] -0.007

NCOR1 (UniProt O75376)
Sequence of UniProt O75376 (O75376 whole entry, looked up): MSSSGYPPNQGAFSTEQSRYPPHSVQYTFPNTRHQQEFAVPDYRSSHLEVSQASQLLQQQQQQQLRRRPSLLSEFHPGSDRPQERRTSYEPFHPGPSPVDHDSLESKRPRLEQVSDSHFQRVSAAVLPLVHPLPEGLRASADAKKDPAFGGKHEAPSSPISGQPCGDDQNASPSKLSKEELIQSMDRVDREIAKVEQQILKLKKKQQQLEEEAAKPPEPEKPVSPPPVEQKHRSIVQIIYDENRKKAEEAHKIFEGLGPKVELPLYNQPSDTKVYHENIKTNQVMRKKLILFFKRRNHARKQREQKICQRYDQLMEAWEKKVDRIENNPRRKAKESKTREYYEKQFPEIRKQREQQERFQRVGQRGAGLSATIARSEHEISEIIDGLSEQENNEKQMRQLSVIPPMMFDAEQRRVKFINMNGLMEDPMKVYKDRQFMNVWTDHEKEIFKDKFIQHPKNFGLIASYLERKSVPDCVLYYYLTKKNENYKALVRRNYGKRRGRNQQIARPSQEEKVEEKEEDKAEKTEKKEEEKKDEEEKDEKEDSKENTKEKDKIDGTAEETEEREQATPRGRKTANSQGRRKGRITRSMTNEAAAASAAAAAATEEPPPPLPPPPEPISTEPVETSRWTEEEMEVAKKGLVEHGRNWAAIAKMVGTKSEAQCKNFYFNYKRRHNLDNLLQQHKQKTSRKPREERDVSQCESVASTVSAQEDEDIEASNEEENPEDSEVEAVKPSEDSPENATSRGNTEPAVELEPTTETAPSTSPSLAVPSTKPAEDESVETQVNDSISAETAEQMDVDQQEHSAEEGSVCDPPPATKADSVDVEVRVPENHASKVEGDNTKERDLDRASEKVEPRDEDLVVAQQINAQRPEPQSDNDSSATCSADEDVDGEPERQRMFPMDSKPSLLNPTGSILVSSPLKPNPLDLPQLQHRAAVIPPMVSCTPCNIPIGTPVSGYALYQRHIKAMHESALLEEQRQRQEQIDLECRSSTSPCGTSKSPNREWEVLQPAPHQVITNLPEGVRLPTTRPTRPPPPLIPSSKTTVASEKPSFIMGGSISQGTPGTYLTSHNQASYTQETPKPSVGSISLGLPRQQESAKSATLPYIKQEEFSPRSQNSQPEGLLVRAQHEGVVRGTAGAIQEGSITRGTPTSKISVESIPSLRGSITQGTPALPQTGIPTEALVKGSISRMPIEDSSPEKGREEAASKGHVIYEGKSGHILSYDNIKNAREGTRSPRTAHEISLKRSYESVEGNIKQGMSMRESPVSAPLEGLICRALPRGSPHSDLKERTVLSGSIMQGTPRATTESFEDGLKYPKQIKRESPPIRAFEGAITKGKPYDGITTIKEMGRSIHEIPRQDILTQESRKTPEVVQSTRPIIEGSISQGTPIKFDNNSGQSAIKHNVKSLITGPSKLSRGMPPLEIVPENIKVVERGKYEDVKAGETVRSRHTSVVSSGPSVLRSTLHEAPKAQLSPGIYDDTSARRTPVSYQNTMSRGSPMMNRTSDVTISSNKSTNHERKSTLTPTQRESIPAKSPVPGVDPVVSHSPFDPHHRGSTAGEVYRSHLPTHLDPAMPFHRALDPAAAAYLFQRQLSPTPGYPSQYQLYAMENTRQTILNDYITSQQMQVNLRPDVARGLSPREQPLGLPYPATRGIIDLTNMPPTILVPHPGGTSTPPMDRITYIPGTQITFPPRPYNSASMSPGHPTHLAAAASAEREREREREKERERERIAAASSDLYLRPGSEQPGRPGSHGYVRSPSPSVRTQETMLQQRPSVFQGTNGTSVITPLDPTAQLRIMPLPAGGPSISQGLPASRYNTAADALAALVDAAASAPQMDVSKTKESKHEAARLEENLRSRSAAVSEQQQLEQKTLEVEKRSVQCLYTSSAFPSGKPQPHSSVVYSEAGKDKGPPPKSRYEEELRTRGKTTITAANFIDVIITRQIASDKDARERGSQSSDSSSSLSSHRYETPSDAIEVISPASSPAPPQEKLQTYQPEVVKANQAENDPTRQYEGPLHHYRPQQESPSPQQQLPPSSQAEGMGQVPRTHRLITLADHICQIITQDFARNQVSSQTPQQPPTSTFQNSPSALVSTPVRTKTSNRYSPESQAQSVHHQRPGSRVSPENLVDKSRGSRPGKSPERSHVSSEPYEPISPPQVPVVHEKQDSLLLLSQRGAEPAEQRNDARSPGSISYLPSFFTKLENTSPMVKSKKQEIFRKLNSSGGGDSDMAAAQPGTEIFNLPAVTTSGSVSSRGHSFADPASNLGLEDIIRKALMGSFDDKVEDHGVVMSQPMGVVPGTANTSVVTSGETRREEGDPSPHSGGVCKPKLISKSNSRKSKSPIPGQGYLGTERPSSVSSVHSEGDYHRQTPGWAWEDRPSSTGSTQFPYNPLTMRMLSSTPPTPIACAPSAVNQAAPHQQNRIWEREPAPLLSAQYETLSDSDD
inactive: erlotinib 0.011 | [1] -0.05 | [2] 0.081 | [3] 0.004 | [4] -0.014 | [5] -0.041 | [6] -0.001 | [7] 0.009 | [8] 0.019 | IRAK-1-4 Inhibitor I 0.022 | ibrutinib 0.002 | [9] 0.015 | ralimetinib 0.021 | [10] -0.033 | [11] 0.014 | [12] 0.026 | [13] -0.026 | [14] 0 | [15] -0.006 | [16] -0.005
